Experimental data: PubChem BioAssay
Values without a mark were called inactive. Calls of active or inactive are those of the source.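 How the source made its calls, unless noted: active means inhibition above 50%; inactive means the rest.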

Test: antimalarial activity against Dd2 strain (AID 2302;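 active means growth inhibition above 50% at the single 2 µM test dose, taken to imply half-maximal potency below 2 µM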;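 further: 0% = DMSO untreated growth and 100% = chloroquine plus artemisinin killed control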)
Conditions: P. falciparum Dd2 in RBCs, LDH growth readout, 72 h; at 2 µM; hits give high values
With `Cc1cc(C(=O)N[C@H]2CCN(Cc3ccc(OCCCN(C)C)cc3)C2)ccc1Br` the growth inhibition was 62% (active).
In the case of `Cc1cc(=O)[nH]c(-n2nc(C)cc2NC(=O)C(c2ccccc2)c2ccccc2)n1`, the growth inhibition is reported as 77% (active).
For `N#Cc1ccc(CN2CCCN(Cc3cccc(NC(=O)c4ccc(Cl)c(Cl)c4)c3)CC2)cc1`, the growth inhibition was 10%.
In the case of `O=C(Nc1ccncc1)c1cc(C(=O)Nc2ccncc2)cc([N+](=O)[O-])c1`, the growth inhibition is reported as 50% (active).
In the case of `Cc1cccc(NC(=O)NCc2ccccc2)n1`, the growth inhibition is reported as 2%.
`Cc1ccc2c(Cl)c(C(=O)N3CCCc4ccccc43)sc2c1` showed a growth inhibition of 15%.
In the case of `CS(=O)(=O)Nc1ccc2[nH]cc(C3CCN(CC(O)C4CCN(C(=O)/C=C/c5ccc(Cl)c(Cl)c5)CC4)CC3)c2c1` (stereo not given), the growth inhibition is reported as -10%.
With `N#Cc1ccc(OCCN(Cc2ccccc2C(F)(F)F)c2ccc(C#N)c(C(F)(F)F)c2)cc1` the growth inhibition was 84% (active).
In the case of `Cc1cc(=O)c(-c2ccc(Oc3cccc(Cl)c3)cc2)c(C)[nH]1`, the growth inhibition is reported as 89% (active).
In the case of `COc1cc2nc(N3CCC(CNC(=O)c4ccc(-c5ccc(C(=O)N(C)C)cc5O)cc4)CC3)nc(N)c2cc1OC`, the growth inhibition is reported as 90% (active).
In the case of `CCN(CC)CCN(Cc1ccc(-c2ccc(C(F)(F)F)cc2)cc1)C(=O)Cn1c(CCc2cccc(F)c2F)nc(=O)c2sccc21`, the growth inhibition is reported as 70% (active).
For `Cc1[nH]c(C)c(-c2ccc(-c3cccc(C(F)(F)F)c3)nc2)c(=O)c1Br`, the growth inhibition was 96% (active).
With `Cc1ccc(C(=O)Nc2ccc(Nc3ccnc4cc(-c5ccccn5)ccc34)cc2O)cc1` the growth inhibition was 100% (active).
`COC(=O)c1cccc(CNCc2cccc(-c3cccc(-c4nc5c(C)cccc5[nH]4)c3)c2)c1` showed a growth inhibition of 47%.
Work on `O=C(NCCN1CCCC1)c1cccc(-c2ccc(-c3nc4ccc(F)cc4[nH]3)s2)c1` yielded a growth inhibition of 4%.
With `COC(=O)C(Cc1ccccc1)NC(=O)NC1CCN(c2ccnc(Nc3ccc(F)cc3)n2)C1` (stereo not given) the growth inhibition was 14%.
For `O=C(CSc1n[nH]c(-c2ccccc2Br)n1)c1c[nH]c2ccccc12`, the growth inhibition was 95% (active).
In the case of `CN(C)CCN(C)Cc1ccc(-c2ccc(NC(=O)c3cccc(Cl)c3)cc2)cc1`, the growth inhibition is reported as 54% (active).
For `COc1ccc(CCn2c(=N)c(C(=O)NCc3ccccc3)cc3c(=O)n4ccccc4nc32)cc1`, the growth inhibition was 18%.
In the case of `CCOc1ccccc1NC(=O)Nc1ccc2c(c1)CCN(C1CCC1)CC2`, the growth inhibition is reported as 2%.
In the case of `O=C(Nc1cccc(C(F)(F)F)c1)c1cccc2[nH]c(C(F)(F)F)nc12`, the growth inhibition is reported as 98% (active).
`Cc1cc(C)c(O)c(-c2cc(C(=O)Nc3ccc(S(=O)(=O)N4CC(C)OC(C)C4)cc3)[nH]n2)c1` (stereo not given) showed a growth inhibition of 16%.
With `CCNc1cc(C)nc(Nc2ccc(NC(=O)c3cccs3)cc2)n1` the growth inhibition was 50% (active).
Molecule `CCOc1c(CNCCCNc2cc(=O)c3ccccc3[nH]2)cc(I)cc1OC` has a growth inhibition of 6%.
For `O=C(NCCN1CCCCC1)N1CCCN(c2ncnc3cc(-c4ccccc4)sc23)CC1`, the growth inhibition was 80% (active).
`NC1CCN(Cc2ccc(-c3cccc(-c4nc5ccc(F)cc5[nH]4)c3)cc2)C1` (stereo not given) showed a growth inhibition of 16%.
For `Cc1cccc2[nH]c(-c3ccc(-c4ccc(CNCc5ccccc5)cc4)s3)nc12`, the growth inhibition was 87% (active).
In the case of `COc1ccc2nc(/C=C/c3cccc4ccc(C)nc34)[nH]c2c1`, the growth inhibition is reported as 77% (active).
In the case of `CCOC(=O)c1c(C)n(-c2ccccc2)c2ccc(OC(=O)COc3ccc(Cl)cc3Cl)cc12`, the growth inhibition is reported as 87% (active).
With `CCOc1ccc2c(NN=Cc3ccc(F)cc3)cc(C)nc2c1` the growth inhibition was 99% (active).
In the case of `CCCCCC(C)N=C(Nc1ccc(C#N)cc1O)Nc1ccccc1Br` (stereo not given), the growth inhibition is reported as 95% (active).
`O=C(CCc1cccnc1)Nc1ccc(-c2cccc(-c3nc4ccc(F)cc4[nH]3)c2)cc1` showed a growth inhibition of 9%.
With `COc1ccc2nccc(N3CCC(CCNCc4cc5c(cn4)OCCO5)CC3)c2c1` the growth inhibition was 99% (active).
For `Cc1cccc2[nH]c(-c3ccc(-c4cccc(CN5CCC(CCN6CCCCC6)CC5)c4)s3)nc12`, the growth inhibition was 100% (active).
`Cc1ccc(CN2CCN(c3cc4c(cc3Cl)CCN4C(=O)Cc3ccc(Cl)c(NC(=O)Nc4cccc(C#N)c4)c3)CC2)cc1` showed a growth inhibition of 29%.
For `O=C(NC1CCCc2ccccc21)C1CCCN(C(=O)c2ccc(O)c(-c3ccc(Cl)c(Cl)c3)c2)C1` (stereo not given), the growth inhibition was 54% (active).
With `Nc1nc2ncn(COC(COCc3ccccc3)COCc3ccccc3)c2c(=O)[nH]1` (tested in a mixture with another compound) the growth inhibition was 57% (active).
`CN1CCN(c2ccc(Nc3nc(N)c4ccn(C5CCC5)c4n3)cc2)CC1` showed a growth inhibition of 47%.
`CCCCCN1CCCC(CNS(=O)(=O)c2ccc(C(=O)Nc3ccc(C(F)(F)F)cc3)cc2)C1` (stereo not given) gave a growth inhibition of -9%.
With `CC(=O)Nc1ccc(OCCCCN(Cc2ccccc2C(F)(F)F)c2ccc(C(F)(F)F)c(C#N)c2)c(Cl)c1` the growth inhibition was 96% (active).

Test: HepG2 cytotoxicity, primary screen, cytotoxicity control for P. falciparum antimalarial project, cell-based, ATP luminescence (AID 2303);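 further: 0% = DMSO wells and 100% = digitonin-killed cells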
Conditions: HepG2 viability, 24-48 h, at 10 µM, hits give high values
For `Cc1cc(C(=O)N[C@H]2CCN(Cc3ccc(OCCCN(C)C)cc3)C2)ccc1Br`, the inhibition was 88% (active).
Molecule `Cc1cc(=O)[nH]c(-n2nc(C)cc2NC(=O)C(c2ccccc2)c2ccccc2)n1` has an inhibition of 31%.
Molecule `N#Cc1ccc(CN2CCCN(Cc3cccc(NC(=O)c4ccc(Cl)c(Cl)c4)c3)CC2)cc1` has an inhibition of 19%.
In the case of `O=C(Nc1ccncc1)c1cc(C(=O)Nc2ccncc2)cc([N+](=O)[O-])c1`, the inhibition is reported as 1%.
Molecule `Cc1cccc(NC(=O)NCc2ccccc2)n1` has an inhibition of 14%.
`Cc1ccc2c(Cl)c(C(=O)N3CCCc4ccccc43)sc2c1` showed an inhibition of 4%.
Molecule `CS(=O)(=O)Nc1ccc2[nH]cc(C3CCN(CC(O)C4CCN(C(=O)/C=C/c5ccc(Cl)c(Cl)c5)CC4)CC3)c2c1` (stereo not given) has an inhibition of 28%.
In the case of `N#Cc1ccc(OCCN(Cc2ccccc2C(F)(F)F)c2ccc(C#N)c(C(F)(F)F)c2)cc1`, the inhibition is reported as 69% (active).
Work on `Cc1cc(=O)c(-c2ccc(Oc3cccc(Cl)c3)cc2)c(C)[nH]1` yielded an inhibition of 23%.
For `COc1cc2nc(N3CCC(CNC(=O)c4ccc(-c5ccc(C(=O)N(C)C)cc5O)cc4)CC3)nc(N)c2cc1OC`, the inhibition was 2%.
With `CCN(CC)CCN(Cc1ccc(-c2ccc(C(F)(F)F)cc2)cc1)C(=O)Cn1c(CCc2cccc(F)c2F)nc(=O)c2sccc21` the inhibition was 70% (active).
With `Cc1[nH]c(C)c(-c2ccc(-c3cccc(C(F)(F)F)c3)nc2)c(=O)c1Br` the inhibition was 28%.
For `Cc1ccc(C(=O)Nc2ccc(Nc3ccnc4cc(-c5ccccn5)ccc34)cc2O)cc1`, the inhibition was 100% (active).
`COC(=O)c1cccc(CNCc2cccc(-c3cccc(-c4nc5c(C)cccc5[nH]4)c3)c2)c1` showed an inhibition of -1%.
For `O=C(NCCN1CCCC1)c1cccc(-c2ccc(-c3nc4ccc(F)cc4[nH]3)s2)c1`, the inhibition was 51% (active).
Work on `COC(=O)C(Cc1ccccc1)NC(=O)NC1CCN(c2ccnc(Nc3ccc(F)cc3)n2)C1` (stereo not given) yielded an inhibition of 0%.
`O=C(CSc1n[nH]c(-c2ccccc2Br)n1)c1c[nH]c2ccccc12` gave an inhibition of 7%.
In the case of `CN(C)CCN(C)Cc1ccc(-c2ccc(NC(=O)c3cccc(Cl)c3)cc2)cc1`, the inhibition is reported as 50% (active).
In the case of `COc1ccc(CCn2c(=N)c(C(=O)NCc3ccccc3)cc3c(=O)n4ccccc4nc32)cc1`, the inhibition is reported as 14%.
`CCOc1ccccc1NC(=O)Nc1ccc2c(c1)CCN(C1CCC1)CC2` showed an inhibition of 15%.
In the case of `O=C(Nc1cccc(C(F)(F)F)c1)c1cccc2[nH]c(C(F)(F)F)nc12`, the inhibition is reported as 81% (active).
In the case of `Cc1cc(C)c(O)c(-c2cc(C(=O)Nc3ccc(S(=O)(=O)N4CC(C)OC(C)C4)cc3)[nH]n2)c1` (stereo not given), the inhibition is reported as 31%.
Molecule `CCNc1cc(C)nc(Nc2ccc(NC(=O)c3cccs3)cc2)n1` has an inhibition of 21%.
With `CCOc1c(CNCCCNc2cc(=O)c3ccccc3[nH]2)cc(I)cc1OC` the inhibition was -4%.
For `O=C(NCCN1CCCCC1)N1CCCN(c2ncnc3cc(-c4ccccc4)sc23)CC1`, the inhibition was 2%.
`NC1CCN(Cc2ccc(-c3cccc(-c4nc5ccc(F)cc5[nH]4)c3)cc2)C1` (stereo not given) gave an inhibition of 47%.
For `Cc1cccc2[nH]c(-c3ccc(-c4ccc(CNCc5ccccc5)cc4)s3)nc12`, the inhibition was 22%.
Molecule `COc1ccc2nc(/C=C/c3cccc4ccc(C)nc34)[nH]c2c1` has an inhibition of 25%.
In the case of `CCOC(=O)c1c(C)n(-c2ccccc2)c2ccc(OC(=O)COc3ccc(Cl)cc3Cl)cc12`, the inhibition is reported as 11%.
Work on `CCOc1ccc2c(NN=Cc3ccc(F)cc3)cc(C)nc2c1` yielded an inhibition of 22%.
For `CCCCCC(C)N=C(Nc1ccc(C#N)cc1O)Nc1ccccc1Br` (stereo not given), the inhibition was 2%.
For `O=C(CCc1cccnc1)Nc1ccc(-c2cccc(-c3nc4ccc(F)cc4[nH]3)c2)cc1`, the inhibition was 67% (active).
For `COc1ccc2nccc(N3CCC(CCNCc4cc5c(cn4)OCCO5)CC3)c2c1`, the inhibition was 26%.
For `Cc1cccc2[nH]c(-c3ccc(-c4cccc(CN5CCC(CCN6CCCCC6)CC5)c4)s3)nc12`, the inhibition was 99% (active).
With `Cc1ccc(CN2CCN(c3cc4c(cc3Cl)CCN4C(=O)Cc3ccc(Cl)c(NC(=O)Nc4cccc(C#N)c4)c3)CC2)cc1` the inhibition was 3%.
With `O=C(NC1CCCc2ccccc21)C1CCCN(C(=O)c2ccc(O)c(-c3ccc(Cl)c(Cl)c3)c2)C1` (stereo not given) the inhibition was -3%.
Work on `Nc1nc2ncn(COC(COCc3ccccc3)COCc3ccccc3)c2c(=O)[nH]1` (tested in a mixture with another compound) yielded an inhibition of 18%.
Molecule `CN1CCN(c2ccc(Nc3nc(N)c4ccn(C5CCC5)c4n3)cc2)CC1` has an inhibition of -3%.
In the case of `CCCCCN1CCCC(CNS(=O)(=O)c2ccc(C(=O)Nc3ccc(C(F)(F)F)cc3)cc2)C1` (stereo not given), the inhibition is reported as 51% (active).
Molecule `CC(=O)Nc1ccc(OCCCCN(Cc2ccccc2C(F)(F)F)c2ccc(C(F)(F)F)c(C#N)c2)c(Cl)c1` has an inhibition of 14%.
